Common to all, as to test: DAPPL (digital affinity profiling via proximity ligation, sequencing); 10 mM Tris-HCl pH 7.5, 50 mM NaCl, 1 mM DTT, 4% glycerol, room temperature, 30 min; GST-TFs on glutathione beads, 16-mer random dsDNA library, 0.1% formaldehyde crosslink after washing; high values mean tight binding
What all share (settings): protein: recombinant; tags: N-terminal GST; dsDNA, one strand shown

One experiment addresses T1, ELK1 (Homo sapiens, UniProt P19419 1-428).
T1 sequence: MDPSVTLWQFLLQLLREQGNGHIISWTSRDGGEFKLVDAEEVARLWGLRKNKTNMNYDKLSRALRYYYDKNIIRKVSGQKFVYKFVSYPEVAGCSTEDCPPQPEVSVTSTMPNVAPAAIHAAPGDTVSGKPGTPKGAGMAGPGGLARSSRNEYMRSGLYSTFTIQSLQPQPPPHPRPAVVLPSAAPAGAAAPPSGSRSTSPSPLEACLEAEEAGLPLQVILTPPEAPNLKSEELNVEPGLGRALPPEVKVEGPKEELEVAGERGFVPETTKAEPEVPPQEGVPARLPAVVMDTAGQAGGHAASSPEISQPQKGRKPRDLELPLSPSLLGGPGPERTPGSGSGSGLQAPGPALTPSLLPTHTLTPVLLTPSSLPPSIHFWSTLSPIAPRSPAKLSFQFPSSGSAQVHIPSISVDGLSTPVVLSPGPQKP
An outline of the steps:
(§1)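 A tag-only sample was pooled with DNA-barcoded human transcription factors that had been expressed in yeast as GST fusions and captured on glutathione beads. The pools were incubated for 30 min at room temperature with 200 nmole of a random double-stranded 16-mer DNA library in Tris/NaCl/DTT/glycerol buffer, then washed, crosslinked with 0.1% formaldehyde, proximity-ligated (BsaI/T4 ligase, 1 h, 37 °C), PCR-amplified and sequenced on an Illumina NextSeq500. Binding signal is each hexamer's read frequency for a factor divided by its frequency for the tag-only sample.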

The target of a further experiment is T2, GABPA (Homo sapiens, UniProt Q06546 1-454).
T2 sequence: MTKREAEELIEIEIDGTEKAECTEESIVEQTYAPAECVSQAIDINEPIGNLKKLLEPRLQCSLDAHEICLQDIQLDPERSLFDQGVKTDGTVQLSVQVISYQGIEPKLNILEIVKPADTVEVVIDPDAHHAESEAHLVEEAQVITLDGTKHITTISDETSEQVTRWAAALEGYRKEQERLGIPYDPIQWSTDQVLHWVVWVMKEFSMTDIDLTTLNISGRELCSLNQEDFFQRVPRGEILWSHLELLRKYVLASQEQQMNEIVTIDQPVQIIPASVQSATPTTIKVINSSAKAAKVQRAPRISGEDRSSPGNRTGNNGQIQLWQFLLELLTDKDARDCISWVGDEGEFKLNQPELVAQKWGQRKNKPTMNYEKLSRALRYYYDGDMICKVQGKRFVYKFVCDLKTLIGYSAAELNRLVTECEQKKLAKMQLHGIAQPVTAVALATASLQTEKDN
An outline of the steps:
as §1

A further experiment addresses T3, ERG (Homo sapiens, UniProt P11308 1-479).
T3 sequence: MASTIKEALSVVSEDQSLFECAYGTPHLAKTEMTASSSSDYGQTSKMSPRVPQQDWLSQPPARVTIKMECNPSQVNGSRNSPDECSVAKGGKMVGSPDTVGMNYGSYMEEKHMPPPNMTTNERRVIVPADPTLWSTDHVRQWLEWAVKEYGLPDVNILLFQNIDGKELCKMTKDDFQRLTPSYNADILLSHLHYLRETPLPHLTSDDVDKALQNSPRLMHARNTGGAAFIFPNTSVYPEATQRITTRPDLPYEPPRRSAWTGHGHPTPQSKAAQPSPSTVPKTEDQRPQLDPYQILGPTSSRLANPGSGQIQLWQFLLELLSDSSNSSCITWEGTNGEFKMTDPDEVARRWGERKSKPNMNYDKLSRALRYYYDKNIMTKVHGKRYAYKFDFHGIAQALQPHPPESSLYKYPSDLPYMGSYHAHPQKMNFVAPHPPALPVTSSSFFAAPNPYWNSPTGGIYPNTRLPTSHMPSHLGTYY
An outline of the steps:
as §1

The next experiment has as its target ELF1 (Homo sapiens, UniProt P32519 1-619). In short, it runs like this: as §1
The target of a further experiment is T4, EHF (Homo sapiens, UniProt Q9NZC4 1-300).
T4 sequence: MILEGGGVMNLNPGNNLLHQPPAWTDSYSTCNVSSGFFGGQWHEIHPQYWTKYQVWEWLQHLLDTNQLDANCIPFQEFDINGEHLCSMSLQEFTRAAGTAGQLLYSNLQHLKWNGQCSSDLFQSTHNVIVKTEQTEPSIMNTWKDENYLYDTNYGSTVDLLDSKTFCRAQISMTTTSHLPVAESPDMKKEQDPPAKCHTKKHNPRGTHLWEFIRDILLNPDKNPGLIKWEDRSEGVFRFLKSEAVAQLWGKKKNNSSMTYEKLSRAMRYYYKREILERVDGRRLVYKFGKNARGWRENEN
An outline of the steps: as §1

The target in a further experiment is SPIB (Homo sapiens, UniProt Q01892 1-262). An outline of the steps:
as §1

The target in another experiment is T5, ELK3 (Homo sapiens, UniProt P41970 1-407).
T5 sequence: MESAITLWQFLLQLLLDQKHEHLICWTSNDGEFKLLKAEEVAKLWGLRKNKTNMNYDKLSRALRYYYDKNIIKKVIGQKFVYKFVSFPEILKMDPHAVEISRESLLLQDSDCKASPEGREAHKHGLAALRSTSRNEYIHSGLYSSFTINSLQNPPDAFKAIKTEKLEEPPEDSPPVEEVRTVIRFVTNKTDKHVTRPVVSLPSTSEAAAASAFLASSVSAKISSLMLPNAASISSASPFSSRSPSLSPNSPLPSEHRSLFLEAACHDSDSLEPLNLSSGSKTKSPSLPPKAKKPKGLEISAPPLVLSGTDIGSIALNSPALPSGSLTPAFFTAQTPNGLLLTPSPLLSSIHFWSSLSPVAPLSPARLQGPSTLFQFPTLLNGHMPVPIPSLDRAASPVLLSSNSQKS
In short, it runs like this: as §1

The next experiment addresses T6, SPIC (Homo sapiens, UniProt Q8N5J4 1-248).
T6 sequence: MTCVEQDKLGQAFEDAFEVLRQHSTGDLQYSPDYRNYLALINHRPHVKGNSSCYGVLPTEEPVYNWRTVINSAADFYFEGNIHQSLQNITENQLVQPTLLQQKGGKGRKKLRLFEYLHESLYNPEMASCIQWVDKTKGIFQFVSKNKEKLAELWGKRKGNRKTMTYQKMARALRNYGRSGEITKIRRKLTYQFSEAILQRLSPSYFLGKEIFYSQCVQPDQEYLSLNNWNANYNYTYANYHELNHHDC
An outline of the steps:
as §1

The target of a further experiment is ELF4 (Homo sapiens, UniProt Q99607 1-663). An outline of the steps: as §1
Chain of ELF4 (Q99607 whole entry): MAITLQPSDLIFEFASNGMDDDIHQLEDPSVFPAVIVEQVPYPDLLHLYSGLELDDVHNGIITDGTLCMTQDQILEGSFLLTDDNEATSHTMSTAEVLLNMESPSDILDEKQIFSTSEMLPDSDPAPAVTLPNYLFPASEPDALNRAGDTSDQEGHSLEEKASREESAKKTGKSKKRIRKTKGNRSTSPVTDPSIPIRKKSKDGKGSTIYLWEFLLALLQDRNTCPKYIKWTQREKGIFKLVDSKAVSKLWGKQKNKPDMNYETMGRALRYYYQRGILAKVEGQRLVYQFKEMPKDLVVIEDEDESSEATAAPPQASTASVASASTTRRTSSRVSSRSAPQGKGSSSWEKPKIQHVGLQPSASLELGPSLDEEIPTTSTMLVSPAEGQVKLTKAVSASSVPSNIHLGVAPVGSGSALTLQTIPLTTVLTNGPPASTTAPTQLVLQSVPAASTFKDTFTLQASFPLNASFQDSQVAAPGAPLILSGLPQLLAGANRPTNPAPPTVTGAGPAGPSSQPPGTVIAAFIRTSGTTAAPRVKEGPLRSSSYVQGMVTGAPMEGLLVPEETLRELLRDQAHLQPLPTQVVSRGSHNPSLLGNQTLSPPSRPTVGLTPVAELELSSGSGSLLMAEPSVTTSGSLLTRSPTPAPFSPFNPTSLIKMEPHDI
The target in the next experiment is T7, ELK4 (Homo sapiens, UniProt P28324-2 1-405).
T7 sequence: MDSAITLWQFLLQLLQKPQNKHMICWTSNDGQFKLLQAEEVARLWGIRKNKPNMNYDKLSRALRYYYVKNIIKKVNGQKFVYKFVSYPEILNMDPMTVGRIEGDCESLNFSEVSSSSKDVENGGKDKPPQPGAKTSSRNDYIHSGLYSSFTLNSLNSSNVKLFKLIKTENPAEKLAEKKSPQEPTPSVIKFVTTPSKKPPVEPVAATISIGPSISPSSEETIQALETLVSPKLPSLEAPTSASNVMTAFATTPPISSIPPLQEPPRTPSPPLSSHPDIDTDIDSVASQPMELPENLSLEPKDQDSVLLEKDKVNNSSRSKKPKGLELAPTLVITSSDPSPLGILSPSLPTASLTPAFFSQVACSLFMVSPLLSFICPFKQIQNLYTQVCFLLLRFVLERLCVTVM
An outline of the steps:
as §1

The target of a further experiment is ETV1 (Homo sapiens, UniProt P50549 1-477). An outline of the steps: as §1
Chain of ETV1 (P50549 whole entry): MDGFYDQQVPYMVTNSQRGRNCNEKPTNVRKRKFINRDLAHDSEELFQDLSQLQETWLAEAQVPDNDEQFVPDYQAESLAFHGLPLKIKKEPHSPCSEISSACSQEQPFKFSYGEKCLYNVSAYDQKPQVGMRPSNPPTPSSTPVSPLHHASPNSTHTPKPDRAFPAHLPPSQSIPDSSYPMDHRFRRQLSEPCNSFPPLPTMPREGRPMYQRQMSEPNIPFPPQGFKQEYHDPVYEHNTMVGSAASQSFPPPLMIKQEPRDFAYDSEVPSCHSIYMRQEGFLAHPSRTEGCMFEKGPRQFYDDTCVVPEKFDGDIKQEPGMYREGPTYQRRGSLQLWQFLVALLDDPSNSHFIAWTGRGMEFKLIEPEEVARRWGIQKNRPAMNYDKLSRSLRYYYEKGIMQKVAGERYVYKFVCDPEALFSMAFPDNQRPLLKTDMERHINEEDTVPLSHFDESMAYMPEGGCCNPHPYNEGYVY
The target in another experiment is T8, ERF (Homo sapiens, UniProt P50548 1-548).
T8 sequence: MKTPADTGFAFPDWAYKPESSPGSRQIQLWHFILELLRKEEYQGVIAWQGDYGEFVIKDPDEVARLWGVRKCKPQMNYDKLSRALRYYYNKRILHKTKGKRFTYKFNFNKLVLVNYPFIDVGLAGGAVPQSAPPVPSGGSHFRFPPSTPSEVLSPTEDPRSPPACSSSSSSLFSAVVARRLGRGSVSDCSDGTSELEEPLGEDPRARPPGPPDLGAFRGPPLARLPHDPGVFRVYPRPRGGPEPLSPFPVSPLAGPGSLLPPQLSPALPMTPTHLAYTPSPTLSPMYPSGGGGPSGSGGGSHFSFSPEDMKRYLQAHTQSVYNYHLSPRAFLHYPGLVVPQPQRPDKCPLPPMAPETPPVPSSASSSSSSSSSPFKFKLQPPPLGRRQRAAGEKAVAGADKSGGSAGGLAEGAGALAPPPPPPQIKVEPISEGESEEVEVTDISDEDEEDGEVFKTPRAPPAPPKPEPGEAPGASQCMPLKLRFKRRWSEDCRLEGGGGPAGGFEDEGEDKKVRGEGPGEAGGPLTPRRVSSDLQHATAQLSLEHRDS
An outline of the steps:
as §1

Another experiment has as its target T9, ETV3L (Homo sapiens, UniProt Q6ZN32 1-361).
T9 sequence: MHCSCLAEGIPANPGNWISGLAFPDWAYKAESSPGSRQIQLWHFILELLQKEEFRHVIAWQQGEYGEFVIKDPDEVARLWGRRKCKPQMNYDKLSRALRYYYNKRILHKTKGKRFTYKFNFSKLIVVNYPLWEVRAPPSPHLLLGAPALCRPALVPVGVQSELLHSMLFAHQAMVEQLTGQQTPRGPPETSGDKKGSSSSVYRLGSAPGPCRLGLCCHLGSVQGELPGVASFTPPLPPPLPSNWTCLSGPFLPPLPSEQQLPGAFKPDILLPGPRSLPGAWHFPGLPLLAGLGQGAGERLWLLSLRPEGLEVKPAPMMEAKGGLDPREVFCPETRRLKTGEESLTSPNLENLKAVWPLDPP
In short, it runs like this:
as §1

In a further experiment the target is T10, SPDEF (Homo sapiens, UniProt O95238 1-335).
T10 sequence: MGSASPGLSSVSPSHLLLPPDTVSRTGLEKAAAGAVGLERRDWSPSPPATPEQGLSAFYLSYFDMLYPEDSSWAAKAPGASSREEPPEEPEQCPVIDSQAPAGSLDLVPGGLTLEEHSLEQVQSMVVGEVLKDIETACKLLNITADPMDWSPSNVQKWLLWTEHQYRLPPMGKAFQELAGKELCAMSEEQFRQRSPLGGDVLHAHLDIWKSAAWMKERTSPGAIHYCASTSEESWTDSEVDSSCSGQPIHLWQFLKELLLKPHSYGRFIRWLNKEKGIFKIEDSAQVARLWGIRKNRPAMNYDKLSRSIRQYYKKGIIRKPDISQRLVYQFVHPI
An outline of the steps: as §1

The next experiment concerns the target T11, ETV7 (Homo sapiens, UniProt Q9Y603 1-341).
T11 sequence: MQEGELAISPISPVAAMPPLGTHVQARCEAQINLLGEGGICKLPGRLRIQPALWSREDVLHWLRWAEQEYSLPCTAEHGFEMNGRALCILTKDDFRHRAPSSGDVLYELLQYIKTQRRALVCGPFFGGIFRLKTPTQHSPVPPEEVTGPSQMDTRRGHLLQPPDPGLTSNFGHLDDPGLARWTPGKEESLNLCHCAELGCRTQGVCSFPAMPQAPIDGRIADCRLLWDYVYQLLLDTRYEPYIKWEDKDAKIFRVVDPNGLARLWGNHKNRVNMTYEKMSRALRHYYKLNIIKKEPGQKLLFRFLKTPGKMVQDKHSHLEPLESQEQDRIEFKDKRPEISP
An outline of the steps: as §1

The target in the next experiment is T12, ETV3 (Homo sapiens, UniProt P41162-2 1-143).
T12 sequence: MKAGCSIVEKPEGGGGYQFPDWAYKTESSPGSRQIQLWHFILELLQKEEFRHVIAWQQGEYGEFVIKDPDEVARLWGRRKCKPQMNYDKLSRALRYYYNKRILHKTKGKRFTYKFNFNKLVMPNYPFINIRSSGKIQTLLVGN
An outline of the steps:
as §1

For the next experiment, the target named is ETV6 (Homo sapiens, UniProt P41212 1-452). An outline of the steps:
as §1

Chain of ELF1 (P32519 whole entry): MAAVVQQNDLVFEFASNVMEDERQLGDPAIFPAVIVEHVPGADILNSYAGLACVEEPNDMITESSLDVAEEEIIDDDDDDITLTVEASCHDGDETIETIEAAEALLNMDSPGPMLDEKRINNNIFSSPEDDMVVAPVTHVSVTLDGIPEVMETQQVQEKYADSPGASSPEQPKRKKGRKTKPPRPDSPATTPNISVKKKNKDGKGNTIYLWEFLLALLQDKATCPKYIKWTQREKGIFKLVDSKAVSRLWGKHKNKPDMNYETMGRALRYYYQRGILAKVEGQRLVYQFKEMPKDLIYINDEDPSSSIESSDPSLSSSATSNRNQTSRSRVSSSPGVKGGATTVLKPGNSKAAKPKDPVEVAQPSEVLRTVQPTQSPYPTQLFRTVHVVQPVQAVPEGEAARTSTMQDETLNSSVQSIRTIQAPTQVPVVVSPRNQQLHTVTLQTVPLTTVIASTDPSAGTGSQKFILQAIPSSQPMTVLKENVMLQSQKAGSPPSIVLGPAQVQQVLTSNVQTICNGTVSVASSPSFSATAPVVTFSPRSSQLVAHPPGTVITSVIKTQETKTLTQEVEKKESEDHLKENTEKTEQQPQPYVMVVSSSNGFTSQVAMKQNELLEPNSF
Chain of SPIB (Q01892 whole entry): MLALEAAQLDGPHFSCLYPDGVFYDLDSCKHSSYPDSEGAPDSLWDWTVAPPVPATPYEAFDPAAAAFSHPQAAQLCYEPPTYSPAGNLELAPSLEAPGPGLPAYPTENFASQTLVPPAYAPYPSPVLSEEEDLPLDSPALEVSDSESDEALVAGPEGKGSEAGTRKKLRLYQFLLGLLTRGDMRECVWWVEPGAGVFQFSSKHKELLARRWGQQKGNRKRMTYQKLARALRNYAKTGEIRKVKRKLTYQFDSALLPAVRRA
Chain of ETV6 (P41212 whole entry): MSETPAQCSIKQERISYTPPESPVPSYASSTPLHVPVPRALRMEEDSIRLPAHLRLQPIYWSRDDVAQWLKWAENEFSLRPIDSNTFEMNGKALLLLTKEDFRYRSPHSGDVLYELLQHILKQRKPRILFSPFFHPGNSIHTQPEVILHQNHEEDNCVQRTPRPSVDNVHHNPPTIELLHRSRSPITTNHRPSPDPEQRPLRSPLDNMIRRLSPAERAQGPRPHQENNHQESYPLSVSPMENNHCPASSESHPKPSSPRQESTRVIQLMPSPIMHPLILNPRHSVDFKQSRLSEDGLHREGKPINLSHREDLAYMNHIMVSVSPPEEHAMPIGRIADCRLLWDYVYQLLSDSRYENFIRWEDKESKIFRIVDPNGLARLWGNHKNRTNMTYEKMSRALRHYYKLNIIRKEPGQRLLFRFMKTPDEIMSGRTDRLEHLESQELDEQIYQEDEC

With CTTAAG, the binding signal in the experiment with ELK1 is 1.11 fold enrichment (6-mer frequency, TF over GST control); with GABPA, 1.13 fold enrichment (6-mer frequency, TF over GST control); with ERG, 1.09 fold enrichment (6-mer frequency, TF over GST control); with ELF1 it was 1.09 fold enrichment (6-mer frequency, TF over GST control); with EHF, 1.1 fold enrichment (6-mer frequency, TF over GST control); in the experiment with SPIB, 1.11 fold enrichment (6-mer frequency, TF over GST control). Also, the binding signal was 1.03 fold enrichment (6-mer frequency, TF over GST control) with ELK3; 1.1 fold enrichment (6-mer frequency, TF over GST control) with SPIC; 1.07 fold enrichment (6-mer frequency, TF over GST control) with ELF4; 1.06 fold enrichment (6-mer frequency, TF over GST control) with ELK4; 1.1 fold enrichment (6-mer frequency, TF over GST control) with ETV1; 1.07 fold enrichment (6-mer frequency, TF over GST control) with ERF. For the same sequence, the binding signal with ETV3L is 1.08 fold enrichment (6-mer frequency, TF over GST control); with SPDEF, 1.04 fold enrichment (6-mer frequency, TF over GST control); in the experiment with ETV7, 1.04 fold enrichment (6-mer frequency, TF over GST control); with ETV3 it was 1.13 fold enrichment (6-mer frequency, TF over GST control); with ETV6, 1.03 fold enrichment (6-mer frequency, TF over GST control).
